PubChem BioAssay (NCI)
Compounds without any hit were thinned out: in the full panel of roughly 83,000, 20% have a hit.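 96-well plates, one dose, 48 hours. Percent growth reported; active if below 10.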 Calls of active or inactive are those of the source.

System: UACC-62 melanoma
Test: NCI-60 one-dose screen, 48 h (100 = growth as untreated, 0 = no growth, -100 = all killed)
Details: 10 µM unless noted

SMILES	growth
COc1cc(OC)c(NC(=O)c2cc3ccccc3cc2O)cc1Cl	3.04% (active)
Cc1cn(-c2cc(NC(=O)c3cccc(C#Cc4cccc5[nH]nc(N)c45)c3)cc(C(F)(F)F)c2)cn1	5.82% (active)
CCOC(=O)C/C(=N\Nc1cc(=O)[nH]c2ccc(Br)cc12)C(=O)OCC	90.6% (inactive)
CS(=O)(=O)Nc1cc(-c2ccc3ncnc(Nc4ccc5c(cnn5Cc5ccc(F)cc5)c4)c3c2)cnc1Cl	21% (inactive)
CCCCNC(=O)Oc1ccc(/C(=C(/C)Cc2ccc(OC)cc2)c2ccc(OCCN(CC)CC)cc2)cc1	84.7% (inactive)
COc1ccc(-c2nc3c(ncc4ccc(=O)[nH]c43)s2)cc1	88.1% (inactive)
COc1c(C(=O)Nc2ccc(C)c(Br)c2)ccc2ccccc12	71.6% (inactive)
O=C(Nc1nc2ccccc2s1)c1ccc(F)cc1	89.5% (inactive)
CN(C)c1ccc(C(=O)OCCCCCCl)cc1	94.5% (inactive)
Cn1ccnc1C(=O)/C=C/c1ccc(CC(=O)Nc2cc(C(F)(F)F)cc(C(F)(F)F)c2)cc1	67.5% (inactive)
c1ccc(-c2oc(-c3ccccc3)c(CN3CCCCC3)c2CN2CCCCC2)cc1	37.6% (inactive)
O=C1/C(=C/c2ccccc2Br)COc2ccc(O)cc21	66.4% (inactive)
COc1ccc(/C=C/C(=O)c2cc3c(N)c(C(=O)Nc4cccc5ccccc45)sc3nc2C)cc1	21.3% (inactive)
CC(C)c1ccc(C(=O)Nc2sc3c(c2C(N)=O)CCC(=O)C3)cc1	-35.7% (active)
C=C(C)[C@@H]1CC[C@]2(C(=O)N3CCOCC3)CC[C@]3(C)[C@H](CC[C@@H]4[C@@]5(C)C/C(=C/c6ccncc6)C(=O)C(C)(C)[C@@H]5CC[C@]43C)[C@@H]12	43.1% (inactive)
Cc1cn(-c2cc(NC(=O)c3cncc(C#Cc4cnc(N)c5ncccc45)c3)cc(C(F)(F)F)c2)cn1	35.2% (inactive)
Nc1nc2ccccc2c2c1S(=O)(=O)c1ccc(Cl)cc1C2=O	24.7% (inactive)
CCC(=C(c1ccc(OCCN2CCCCC2)cc1)c1ccc(OCCN2CCCCC2)cc1)c1ccc(Cl)cc1	-89.7% (active)
O=C1C(Cl)=C(Nc2ccc(S(=O)(=O)N3CCOCC3)cc2)C(=O)c2ccccc21	29.7% (inactive)
COc1ccc(C/C(C)=C(\c2ccc(Cl)cc2)c2ccc(OCCN3CCCCC3)cc2)cc1	83.8% (inactive)
COc1cc2c(cc1OC)C(C)N(S(N)(=O)=O)CC2 (stereo unspecified)	95.4% (inactive)
Cc1[nH]c(=O)[nH]c(=O)c1Br	97.3% (inactive)
Clc1cccc(Nc2ncnc3ccc(-c4cnc5[nH]ccc5c4)cc23)c1	90.2% (inactive)
CCCCNC(=O)Oc1ccc(/C(=C(/C)Cc2ccc(OC)cc2)c2ccc(OCCN3CCCC3)cc2)cc1	45.4% (inactive)
C#CCOC(=O)/C=C/c1cn(-c2ccccc2)nc1-c1ccc(OC)cc1	85.4% (inactive)
COC(=O)[C@]1(C)CCC[C@]2(C)[C@H]3C[C@H]4C(C(C)C)=C[C@]3(CC[C@H]21)[C@@H]1C(=O)CC[C@H](OCCC#N)[C@@H]14	69.3% (inactive)
